# Bim-Mcl-1 = disrupts Bim peptide binding to human Mcl-1; Q07820; Bead-based flow cytometry, Bim peptide-Mcl-1 binding; inhibition, % at 10 µM; hit rate 0.1% among 190,000; in the data active = inhibition above about 40%;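 also: 0% = no compound tracer wells and 100% = peptide blocker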
# Target sequence (Q07820 whole entry, looked up): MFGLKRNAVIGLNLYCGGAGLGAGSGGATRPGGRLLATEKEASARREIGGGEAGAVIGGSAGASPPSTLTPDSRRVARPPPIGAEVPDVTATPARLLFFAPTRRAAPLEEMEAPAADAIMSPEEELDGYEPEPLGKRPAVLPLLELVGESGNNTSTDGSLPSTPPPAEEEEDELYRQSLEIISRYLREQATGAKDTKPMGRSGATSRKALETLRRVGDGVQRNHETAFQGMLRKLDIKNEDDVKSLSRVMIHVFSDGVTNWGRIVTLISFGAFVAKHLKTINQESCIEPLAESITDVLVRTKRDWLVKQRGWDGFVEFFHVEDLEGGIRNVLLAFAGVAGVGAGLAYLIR
# zVAD death inh = L929 zVAD cell death inhibition. L929 zVAD necroptosis rescue, ATP luminescence, 24 h; with zVAD 60 µM. viability rescue, % at 10 µM. hit rate 0.38% among 220,000;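 active = activation, scaled between plate controls, above about 75%, limit read from the data; inactive = activation under that limit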;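 also: 0% = zVAD with DMSO and 100% = DMSO alone without zVAD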
# Mcl1 Noxa PPI = Mcl-1/Noxa interaction inhibition | Q07820 | TR-FRET Mcl-1/Noxa peptide binding, 2 h | inhibition, % at 21.7 µM | hit rate 1.5% among 220,000 | AID 1022;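 active = compounds that cut the protein-peptide binding signal by more than 50% relative to plate controls in a single-dose test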;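 also: His-tagged Mcl-1 with rhodamine Noxa BH3 peptide and terbium anti-His antibody; 0% = Mcl-1 plus Noxa peptide wells and 100% = peptide-only wells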
# Calpain2 inh = inhibitors of pig calpain II; purified calpain II, fluorogenic peptide substrate, 30 min; AID 1236; hit rate 0.37% among 220,000; inhibition, % at 16 µM;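 active = inhibition above about 50%, limit read from the data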
# Mcl1-Bid inh = disrupts binding of human Mcl-1 to Bid peptide; Q07820; TR-FRET Mcl-1/Bid-Dy647 peptide binding, 1536-well; inhibition, % at 21.7 µM; hit rate 0.97% among 220,000; AID 1021;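 active = compounds that cut the binding signal by more than half at the single screening dose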;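 also: His-tagged Mcl-1 with europium anti-His antibody binding Bid BH3 peptide; 0% = Mcl-1 plus peptide wells and 100% = peptide-only wells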
# TNF necrop inh = blocks TNF-alpha induced death of Jurkat FADD-/- cells. Jurkat FADD-/- TNF necroptosis rescue, ATP luminescence, 24 h; 0 = TNF only, 100 = no-TNF cells. activation (protection from cell death), % at 10 µM. hit rate 0.068% among 220,000. AID 463075;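 active = activation, meaning protection from cell death, of at least 50% relative to plate controls; inactive = activation below 50%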;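 also: necroptosis triggered by 40 ng/mL TNF-alpha added together with compound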
# * = called active by the depositor; nt = no result shown; ! = not confirmed by another sample. The list is not random: actives were taken first. Their share in the collection is about 2.8%.
SMILES,Bim-Mcl-1,zVAD death inh,Mcl1 Noxa PPI,Calpain2 inh,Mcl1-Bid inh,TNF necrop inh
CC(=O)N1CCN(c2ccc(NCc3ccc(C)cc3)cc2)CC1,0.0,0.5,52.9*,9.2,-10.9,-2.1
Cc1ccc(CSc2ncnc3onc(C)c23)cc1,nt,-0.4,-0.2,9.5,-3.8,-0.9
Cc1cc(C)n2c(SC/C(O)=C(\C#N)c3nc4ccccc4[nH]3)nnc2n1,-1.0,0.2,85.7*,-20.5,-7.2,0.8
CCOP(=O)(O)c1ccccc1OCCOCCOc1ccccc1P(=O)(O)OCC,-1.0,0.7,53.5*,5.5,29.5,0.4
COc1cc(/C=N/NC(=O)C(Cc2c[nH]c3ccccc23)NC(=O)OCC(C)C)cc([N+](=O)[O-])c1O (centres undefined),-2.0,-0.2,51.9*,-33.7,-40.6,0.7
Cc1ccc2oc(-c3cccc(NC(=O)/C=C/c4cccc([N+](=O)[O-])c4)c3C)nc2c1,2.0,-0.4,25.5,-7.8,28.1,-0.6
CCOC(=O)c1sc(NC(=O)Nc2ccc(Cl)cc2)nc1C,11.0,4.6,14.0,7.0,-11.0,-3.0
NC(N)=N/N=C/c1ccc(Cl)c(Cl)c1,nt,-1.6,-0.8,-7.2,-15.2,-10.8
Cc1cccc(NC(=O)C2C(C(=O)O)C3C=CC2C32CC2)c1C (centres undefined),-4.0,0.3,13.2,-1.4,97.4*,-2.3
Cc1ccc(-c2cc(-c3ccc(Cl)cc3)c(C#N)c(N)n2)o1,-1.0,-0.3,72.1*,-320.4,23.1,-5.4
COCCCN=C1NN=C(c2cc(C)n(-c3ccccc3)c2C)CS1,-9.0,nt,10.9,-16.8,-12.5,1.3
Cc1ccc(C2CC(c3ccccc3)=NN2C(=O)CSc2nnc(-c3ccncc3)n2C)o1 (centres undefined),19.0,-1.1,22.6,24.7,-23.1,0.8
O=C(Nc1ccc(Br)cc1Cl)c1cnccn1,-1.0,1.9,1.2,-8.8,-3.1,1.7
O=C(Nc1ccc(Cl)c([N+](=O)[O-])c1)c1cnccn1,-3.0,0.1,64.2*,-33.8,-70.3,1.5
COc1ccc(NC(=O)c2c3c(nc4ccccc24)CCC3)cc1S(=O)(=O)N1CCOCC1,-1.0,0.5,67.0*,-74.4,-99.2,1.1
CCOC(=O)C(=CNc1cc(C(F)(F)F)ccc1N1CCOCC1)C(=O)OCC,nt,0.5,-3.9,-24.2,-0.9,-0.7
COc1ccc2c(c1)O[C@@H](c1cccc(C(F)(F)F)c1)[C@H](O)C2=O,0.0,0.7,10.4,5.9,10.1,-0.1
COc1cc([N+](=O)[O-])ccc1N=Nc1c(N)[nH]n(-c2ccccc2)c1=O,0.0,0.3,25.2,13.1,-48.8,-2.6
Cc1cc(C2=NNC(=NCCc3ccccc3)SC2)c(C)n1-c1c(C)n(C)n(-c2ccccc2)c1=O,nt,-0.5,7.6,-46.5,-141.5,1.4
CCCCN=C1NN=C(c2cc3ccccc3o2)CS1,-1.0,1.3,70.2*,25.4,-45.4,2.3
Cc1cc([N+](=O)[O-])ccc1NC(=O)C(C)N1CCN(c2ccccn2)CC1 (centres undefined),2.0,-0.1,2.3,-17.3,-36.3,-0.6
O=C(c1c(F)cccc1F)N1CCN=C1SCc1ccccc1,nt,0.4,15.9,-11.7,-7.5,-2.6
O=C(Nc1nc(-c2ccccn2)cs1)C1CC(=O)N(c2ccc3c(c2)OCCO3)C1 (centres undefined),0.0,1.8,70.7*,-38.9,-94.4,2.9
O=C(CSc1nnc(SCc2ccc(Cl)cc2)s1)N/N=C/c1c[nH]c2ccccc12,-6.0,0.1,65.5*,9.8,92.5*,-0.6
COc1cccc(N=c2oc3ccccc3cc2-c2nc3ccccc3[nH]2)c1,-2.0,-0.8,14.4,-87.6,56.4*,-3.4
SMILES,Bim-Mcl-1,zVAD death inh,Mcl1 Noxa PPI,Calpain2 inh,Mcl1-Bid inh,TNF necrop inh
COc1cc(/C=N/NC(=O)C(Cc2c[nH]c3ccccc23)NC(=O)OCC(C)C)cc([N+](=O)[O-])c1OCc1ccccc1 (centres undefined),2.0,-0.2,-4.4,-230.3,-17.1,1.6
O=C(CN1c2cccc3cccc(c23)S1(=O)=O)Nc1ccc(S(=O)(=O)N2CCOCC2)cc1,-1.0,-0.1,43.0,-152.2,-64.3,0.7
O=C1CN2NC(=S)N(c3ccccc3)C2=CN1c1ccc(Cl)cc1,0.0,1.1,7.9,-21.3,-43.2,-0.4
CCOc1ccccc1N1CCN(C(=O)c2csc(C)c2CC)CC1,-3.0,0.5,9.1,36.0,-10.9,1.7
Cc1c(N=Nc2c(-c3ccc([N+](=O)[O-])cc3)[nH]n(C(N)=S)c2=O)cccc1[N+](=O)[O-],0.0,0.0,115.7*,39.3,97.8*,-6.7
CCN(CC)S(=O)(=O)c1ccc2[nH]c(=O)cc(C(=O)Nc3cccc(C(C)=O)c3)c2c1,0.0,4.6,14.2,-53.2,-34.9,0.4
COc1cc(-c2nc(-c3ccc(NC(=O)c4ccc(Br)o4)cc3)no2)cc(OC)c1OC,0.0,1.1,0.5,-242.2,68.3*,-10.0
O=C(O)CCNc1ccc2c(c1)OCCO2,1.0,-0.3,9.5,-28.3,-40.8,-0.3
CCc1ccccc1NC(=S)N(CCc1ccncc1)C(C)C,-1.0,0.2,-0.8,16.1,-27.6,1.0
O=C(O)[C@H](Cc1ccccc1)N1Cc2ccccc2C1=O,0.0,2.8,19.4,-14.8,72.3*,0.6
O=c1ccc2[n+]([O-])c3ccc(O)cc3oc-2c1,nt,-1.4,73.7*,25.4,-73.8,-24.9
Cc1cc(-c2cc(-c3ccc(Cl)cc3)nc(N)c2C#N)co1,-3.0,0.1,66.8*,-248.5,40.6,-1.1
CC(C)[C@H](NC(=O)c1ccco1)C(=O)OCc1cc(=O)n2c(n1)sc1ccccc12,-1.0,-0.6,59.6*,-1.3,-30.0,-0.1
Nc1c(O)ccc2c1C(=O)c1ccccc1C2=O,0.0,1.4,77.5*,2.2,-22.8,-5.6
COc1ccc(N=C2S/C(=C\c3ccc(OCC(=O)O)cc3)C(=O)N2CCc2c[nH]c3ccccc23)cc1,-10.0,-2.8,69.8*,82.1*,48.8,2.2
Clc1ccc(C2=NNC(=NCc3ccccc3)SC2)cc1,0.0,73.5,48.4,13.5,-9.5,56.1*
C[c-]1[c-](C)[c-](C)[c-](C)[c-]1C.[Fe].c1cc2nccc(N3CCCC3)[c-]2c1 (centres undefined),nt,-1.6,54.9*!,-5.8,-107.0,-9.6
CCOC(=O)CSc1cccc2cccnc12,-3.0,0.8,26.7,-168.7,-7.5,-1.5
Cc1noc(C)c1CSc1ncnc2ccccc12,0.0,-0.5,-4.0,-17.2,-18.7,-4.9
Cc1nnc(Sc2c(N)n(C)c(=O)[nH]c2=O)s1,-1.0,0.2,18.5,-2.2,100.0*,-3.2

# Bioassay records: PubChem, several laboratories
